Screens from PubChem.
Only some compounds are listed: those with a hit (about 1.9% of all), similar ones and a draw of the others.
LDHA block – qHTS assay for inhibitors of human lactate dehydrogenase. activity change, % (values are at about 110 or 230 µM). purified LDHA, NADH/diaphorase-resazurin fluorescence; active compounds read low. hit rate 0.15% among 480,000; in the data active = activity change below about -30%; inconclusive = mostly about -25% to -30%;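 note: plate controls were DMSO wells for no effect and wells without enzyme for full effect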
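Resorufin fluorescence (ex540/em590), read at 0 and 20 min after diaphorase/resazurin addition, reports the NADH left after a 5 min room-temperature reaction of 2 nM human LDH5 with 0.06 mM NADH and 0.2 mM pyruvate.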
aSyn rescue – qHTS of alpha-syn Inhibitors. Potency, µM (top dose mostly 46.1 µM), inactives show top-dose growth rescue (activation), hits mostly activators. hit rate 0.14% among 370,000. Yeast expressing alpha-synuclein, growth rescue, BacTiter-Glo, 24 h; note: potency is the fitted concentration of half-maximal effect; % of control where 0% means no effect; nearly all actives have a fitted effect of over 65% in size
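Galactose-induced alpha-syn yeast (OD600=0.02, raffinose-pregrown) + pinned cpd, 24 hr, 30 deg C; growth by BacTiter-Glo luminescence. Growth restoration scores as activation.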
PTHR1 ag – qHTS for PTHR1 Agonists: Primary Screen; HEK293 GP2 PTHR1 cells, GloSensor cAMP luminescence, 1 h; Potency, µM (doses to about 115 µM), for the others: at the highest dose activation, most hits filed as activators; AID 743266, 2014; hit rate 0.075% among 410,000; Parathyroid hormone/parathyroid hormone-related peptide receptor (Homo sapiens), Q03431; note: potency is the fitted concentration of half-maximal effect; nearly all actives have a fitted effect of over 55% in size
Target sequence (Q03431 whole entry, looked up): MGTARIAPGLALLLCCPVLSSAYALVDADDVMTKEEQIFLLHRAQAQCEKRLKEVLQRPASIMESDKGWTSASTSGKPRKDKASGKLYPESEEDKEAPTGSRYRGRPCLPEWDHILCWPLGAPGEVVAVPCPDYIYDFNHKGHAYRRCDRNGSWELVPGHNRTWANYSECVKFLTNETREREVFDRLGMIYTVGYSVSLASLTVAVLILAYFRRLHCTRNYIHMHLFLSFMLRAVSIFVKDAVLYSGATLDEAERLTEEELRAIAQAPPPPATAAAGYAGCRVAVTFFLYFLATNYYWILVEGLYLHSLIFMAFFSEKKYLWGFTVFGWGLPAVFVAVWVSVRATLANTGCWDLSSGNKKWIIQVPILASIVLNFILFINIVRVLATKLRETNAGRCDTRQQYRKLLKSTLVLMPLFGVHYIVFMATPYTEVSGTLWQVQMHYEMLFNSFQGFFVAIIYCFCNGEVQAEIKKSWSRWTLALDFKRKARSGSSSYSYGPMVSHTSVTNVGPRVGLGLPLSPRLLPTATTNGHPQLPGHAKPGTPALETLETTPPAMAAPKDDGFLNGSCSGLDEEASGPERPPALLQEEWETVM
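HEK-293-derived GP2 cells expressing PTHR1 and a GloSensor cAMP reporter, 3,000/well, plated overnight, given luciferin plus IBMX (each 0.5 mM as added) for 1 h at 37 °C, then compound for 1 h at 37 °C. Luminescence was read after 15 min at room temperature.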
Abeta rescue – qHTS for compounds that reverse cellular toxicity of Amyloid beta (A-beta) peptide in yeast: Primary Screen. AID 1347071, 2019. yeast expressing A-beta42, growth rescue, OD600, 48 h; response scale: 0% DMSO, 100% iron-clioquinol control. hit rate 0.063% among 410,000. Potency, µM (doses to about 46.1 µM), usual class: activators; note: potency is the fitted concentration of half-maximal effect; nearly all actives have a fitted effect of over 55% in size
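Growth rescue measured by 600 nm absorbance after 48 h yeast culture at 30 C with compound. Values normalized between DMSO and an equimolar ferric chloride plus clioquinol control.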
TDP43 rescue – qHTS of TDP-43 Inhibitors; TDP-43 expressing yeast growth rescue, BacTiter-Glo, 24 h; Potency, µM (titrated, usually from 46.1 µM), inactives show at the highest dose growth rescue (activation), actives largely listed as activators; hit rate 1.8% among 410,000; note: potency is the fitted concentration of half-maximal effect; % of control where 0% means no effect; nearly all actives have a fitted effect of over 50% in size
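Galactose-induced TDP-43 yeast, OD600=0.02, compound pinned; 24 hr, 30 deg C; BacTiter-Glo luminescence for growth. Inhibitors of TDP-43 toxicity read as activators.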
FUS yeast rescue – qHTS for Suppressors of FUS Proteinopathy: Primary screen using FUS-linked yeast assay; S. cerevisiae FUS-expressing, growth rescue, OD600, 24 h; Potency, µM (top dose mostly 76.6 µM), most hits filed as activators; hit rate 0.24% among 390,000;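 note: potency is the fitted concentration of half-maximal effect; plate controls were DMSO vehicle for no effect and reference control for full effect; nearly all actives have a fitted effect of over 55% in size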
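Steps: raffinose overnight preculture; dilution to OD 0.005 in 2% galactose minimal medium; compound addition (concentration series); 24hr at 30C, 99% humidity; absorbance read at 600 nm.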
An asterisk follows results filed as active; i = inactive; ? = inconclusive; nt = no result shown; [ ] = remark or other dose. Unless noted, calls come from the whole dose curve; as a rule, active = well fitted curve in the direction sought with a large enough effect; inconclusive = small, poorly fitted or top-dose-only effect, or another doubt; inactive = no such curve, though single readings can be large; an effect the other way counts as inactive or inconclusive.

SMILES	LDHA block	aSyn rescue	PTHR1 ag	Abeta rescue	TDP43 rescue	FUS yeast rescue
CCOC(=O)c1ccc(NS(=O)(=O)c2ccc3[nH]c4c(c3c2)CCCCC4)cc1	5	?	i	i	6%	?
Cc1c(/C=C/C(=O)c2ccc(Cl)s2)cnn1C	-6	3%	-33%	i	13µM*	i
Cc1ccc(NC(=O)CCn2nc(C)cc2C)cc1	-9	0%	15%	i	5%	i
CCOC(=O)N1CCN(C(=O)c2ccc(N3C(=O)CCS3(=O)=O)cc2Cl)CC1	-7	nt	nt	nt	nt	nt
CC(CC(=O)N(C)C1CCN(C)CC1)c1ccc(F)cc1 (stereo not given)	5	nt	nt	nt	nt	nt
O=C(Cn1c(=O)c2sccc2n(CC(=O)N2CCCC2)c1=O)Nc1ccc(F)cc1	1	nt	nt	nt	nt	nt
CC(C)Oc1ccc(C(=O)O)cc1	-8	1%	i	i	13µM*	i
Cc1cc(F)ccc1-n1c(SCC(=O)NC2CCCC2)nc2ccsc2c1=O	-5	nt	nt	nt	nt	nt
Cc1ccc(NC(=O)C(C)C)c(Br)c1	-4	nt	nt	nt	nt	nt
Cn1c2ccccc2c2ncn(CCC3=CCCCC3)c(=O)c21	-1	-4%	-54%[57.5 µM]	i	13µM*	i
Cc1ccc(Sc2cc(C)c3cccc(C(C)C)c3n2)cc1	1	nt	nt	nt	nt	nt
COc1ccc(C(=O)/C=C/c2ccc(OC)c(O)c2)c(F)c1	3	-4%	-31%	i	22µM*	nt
CCCc1nnc(NC(=O)c2ccc3ccccc3n2)s1	0	nt	nt	nt	nt	nt
CCCCn1c(=O)c(-c2ccccc2)c(O)c2ccccc21	-2	0%	-18%	i	18µM*	i
CN(/N=C/c1cc(Br)cc(Br)c1O)c1cccc(C(F)(F)F)n1	4	8.9µM*	-50%	i	?	i
Cc1ccc2nc(NC(=O)CSc3nccn3Cc3ccc(F)cc3)sc2c1	1	?	-11%	?	22µM*	i
COC(=O)CC1(c2cccc3ccccc23)C(=O)c2ccccc2C1=O	-10	6%	-86%[57.5 µM]	i	22µM*	i
CCN(CC)S(=O)(=O)c1ccc(NS(=O)(=O)c2ccc(C(C)C)cc2)cc1	6	nt	nt	nt	nt	nt
CCOC(=O)c1cccc(OCC(O)Cn2c(=O)c3ccccc3n3nc(C)cc23)c1 (stereo not given)	-1	nt	nt	nt	nt	nt
O=C(CCCOc1cccc(Br)c1)NCCOc1ccccc1	-1	10%	-11%	i	13µM*	i
COc1cc(C)c(S(=O)(=O)N2CCCC2)cc1C	-2	14µM*	-8%	?	6%	i
CCOc1ccc(CCNC(=O)Cn2ccc3cc(S(=O)(=O)N4CCCCC4)ccc32)cc1	3	nt	-30%	i	12%	18µM*
COC(=O)CSc1ncc(S(=O)(=O)c2ccccc2)c(=O)[nH]1	-6	3%	i	i	-16%	i
COCCN=c1scc(-c2cc(OC)ccc2OC)n1/N=C/c1c[nH]c2ccccc12	-2	?	i	i	22µM*	i
CNC(=O)NC(=O)C(C)Sc1ncnc2ccccc12 (stereo not given)	-5	nt	nt	nt	nt	nt
Cc1cc(C(F)(F)F)n(-c2nc(C(=O)Nc3cccnc3)cs2)n1	-1	9%	-22%	i	22µM*	i
Cc1ccc(C(=O)O)cc1I	1	nt	nt	nt	nt	nt
N#CC1=C(N)N(c2ccccc2Sc2ccccc2)C(=O)C1	-1	1%	-7%[57.5 µM]	i	-1%	28µM*
COc1ccc(CNC(=O)Cc2c(C)c3c(OC(C)=O)cc(OC(C)=O)cc3oc2=O)cc1OC	11	nt	nt	nt	nt	nt
